Assay results published in PubChem BioAssay.
Measured potencies and affinities stand elsewhere. Activity calls are given as the source filed them. No cut-off is given here; in the data, nearly all actives have IC50 up to about 0.91 µM.

These molecules were tested against Calcium-dependent protein kinase 4 (Plasmodium falciparum (isolate 3D7)) (UniProt Q8IBS5) (assay: PfCDPK4 kinase inhibitors, biochemical, TCAMS library (AID 1159588)). Conditions: recombinant PfCDPK4, Kinase-Glo ATP depletion luminescence.
Sequence of Calcium-dependent protein kinase 4 (Plasmodium falciparum (isolate 3D7)) (Q8IBS5 whole entry, looked up): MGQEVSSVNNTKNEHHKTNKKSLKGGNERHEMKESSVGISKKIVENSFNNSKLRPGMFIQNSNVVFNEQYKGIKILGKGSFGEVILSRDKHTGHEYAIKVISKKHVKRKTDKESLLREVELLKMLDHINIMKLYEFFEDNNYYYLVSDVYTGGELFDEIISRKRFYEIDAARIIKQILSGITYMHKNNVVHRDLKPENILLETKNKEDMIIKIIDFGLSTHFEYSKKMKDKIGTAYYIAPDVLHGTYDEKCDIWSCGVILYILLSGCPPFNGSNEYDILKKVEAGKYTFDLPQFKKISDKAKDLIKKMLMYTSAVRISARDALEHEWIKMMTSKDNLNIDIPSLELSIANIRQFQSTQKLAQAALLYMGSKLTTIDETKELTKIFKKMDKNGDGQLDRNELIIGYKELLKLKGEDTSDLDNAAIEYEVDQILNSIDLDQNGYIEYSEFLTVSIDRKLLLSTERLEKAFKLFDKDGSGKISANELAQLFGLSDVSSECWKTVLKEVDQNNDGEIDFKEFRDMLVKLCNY

outcome, inactive:
CC(C)(C)c1ccc(NC(=O)c2ccc(CN3CCCN(Cc4cccc(Cl)c4)CC3)cc2)cc1, CC1(C)[C@H]2CC[C@@H](CNc3nc(NCCc4cnc[nH]4)nc(Nc4ccc5c(c4)OCO5)n3)[C@@H]1C2, Cc1cc(C2CCN(CCCCNC(=O)c3ccc(NC(=O)c4ccc(Cl)cc4)cc3)CC2)c(C)cc1OCc1ccccn1, Oc1ccc(CCCNc2nc(NCc3ccccc3-c3ccccc3)nc(NC3CCNCC3)n2)cc1, CCC(=Cc1cccc([N+](=O)[O-])c1)C(=O)NCC1CCN(c2nc(N)c3cc(OC)c(OC)cc3n2)CC1, NCCCCc1c(-c2ccc(Cl)c(Cl)c2)[nH]c2ccc(Cl)cc12, CCCCN(C(=O)c1ccccc1C)c1nnc(-c2ccccc2C)s1, Cc1cccc2[nH]c(-c3ccc(-c4cccc(NC(=O)COc5ccccc5C(N)=O)c4)s3)nc12, COc1ccc2nccc([C@@H](O)CN3CCC(NC(=O)c4nc(Cl)c(Cl)c(N)c4Cl)CC3)c2c1, Cc1cc(N2CCCC2)nc(Nc2ccc(NC(=O)c3ccc(Br)o3)cc2)n1, Cn1c(=N)cc(-c2ccc(Br)cc2)c2c(=O)[nH]c(N)nc21, CCC(C)(C)NC(=O)C(c1cccc(OC)c1)N(C(=O)CNC(=O)c1cccs1)c1ccc2c(c1)OCCO2 (stereo not given), Oc1ccccc1CCNCC1CCc2ccccc2C1 (stereo not given), COc1ccc2nccc([C@@H](O)CN3CCC(NCc4ccc(OC)c(NC=O)c4)CC3)c2c1, CCCN(Cc1ccc(OCC)cc1)Cc1cc(=O)c2cc(Cl)ccc2[nH]1, COc1cc(NCCCCCNc2cc(Cl)nc3ccccc23)nc2ccccc12, FC(F)(F)c1ccc2nc(-c3cccc(-c4cccc(CN5CCN(c6ccncc6)CC5)c4)c3)[nH]c2c1, CN1CCN(CCCN(Cc2csc(-c3ccc(CNCc4ccccc4)cc3)n2)S(=O)(=O)c2ccccc2)CC1, O=S1(=O)NC2(CCN(CCc3ccc(Cl)cc3)CC2)Nc2cc(F)cc(F)c21, O=C(NCCCN1CCCC1=O)c1cnc(N2CCC(Oc3ccccc3)CC2)c(Cl)c1, COc1ccc(C(=O)Nc2cc(Br)c3c(c2)CNCC3)cc1Br, NC(Cc1ccc(Cl)cc1)=NCCN1CCCCCC1, CC1CCCC(NC(=O)CCOc2ccccc2)C1 (stereo not given), Cc1noc(-c2ccc(NC[C@@H](C)NC[C@H](O)c3cccc(Cl)c3)cc2)n1, COc1ccc(NC(=O)Nc2cccc(-c3ccncc3)c2)cc1N1CCN(C)CC1, Cc1cc(N2CCCN(CC3CCCCC3)CC2)nc(Nc2ccc(Br)cc2)n1, CCCNCc1ccc(-c2ccc(CN(CCOC)C(=O)c3cscn3)cc2)nc1, CC(=O)Nc1ccc(Cl)c(Cl)c1, O=C(Nc1ccc(CN2CCCCC2)cc1)c1ccc(COc2ccc([N+](=O)[O-])cc2)o1, CCOc1ccc(/C=C/C(=O)Nc2cccc3c2CCN(C)C3)cc1, Cc1cc(NN=Cc2ccc(F)cc2)c2cccc(C)c2n1, COc1ccc(CNC(=O)c2cnc3c(O)cccc3c2Nc2cccc(NC(=O)c3ccc(F)cc3)c2)cc1, CCCCOc1cc2[nH]cc(C(=O)OCC)c(=O)c2cc1OCCCC, OC(Cn1ccnc1)(c1ccc(Cl)cc1Cl)C1CCCCC1 (stereo not given), O=C(c1cccs1)N1CCN(c2ccc([N+](=O)[O-])c(NC3CC3)c2)CC1, CC(=O)Nc1cccc(C(=O)Nc2cccc(-c3ccc(-c4nc5ccc(F)cc5[nH]4)s3)c2)c1, C=C1C[C@@H](n2cnc3c(NC(=O)c4ccccc4)ncnc32)[C@@H](F)[C@@H]1OC(c1ccccc1)(c1ccccc1)c1ccccc1, CS(=O)(=O)Nc1ccc2[nH]cc(C3CCN(CC4CCC(NC(=O)/C=C/c5ccc(Cl)c(Cl)c5)CC4)CC3)c2n1 (stereo not given), CN1CCN(c2ccnc3ccc(NC(=O)Nc4ccc(-c5ccccc5)cc4)cc23)CC1, CCC[C@@H]([C@@H](CC(C)C)C(=O)N[C@@H](CCCCNC(=O)c1ccccn1)C(=O)Nc1nccs1)N(O)C=O
